{"source": "the supplement of paper PMC8728848", "assay_in_all_cases": "glycan array binding signal (z-score within array); higher = stronger binding", "conditions_in_all_cases": "glycan notation: IUPAC condensed, linker removed", "key": {"[1]": {"biological_target": "Fuc(a1-2)Gal(b1-3)GalNAc", "outline": "(§1)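 Arrays were curated from the Consortium for Functional Glycomics database, 3228 in total, and kept only where the protein sequence was available. Binding is expressed as a within-array Z-score. This score was averaged across arrays of the same protein sequence at different concentrations or buffers and across linkers, and negative values can be read as non-binding.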"}, "[2]": {"biological_target": "Fuc(a1-2)Gal(b1-3)GalNAc(b1-4)[Neu5Ac(a2-3)]Gal(b1-4)Glc", "outline": "as §1"}, "[3]": {"biological_target": "Fuc(a1-2)Gal(b1-3)GlcNAc(b1-3)[Gal(b1-4)GlcNAc(b1-6)]Gal(b1-4)Glc", "outline": "as §1"}, "[4]": {"biological_target": "Fuc(a1-2)Gal(b1-4)[Fuc(a1-3)]GlcNAc(b1-3)Gal(b1-4)[Fuc(a1-3)]GlcNAc", "outline": "as §1"}, "[5]": {"biological_target": "Fuc(a1-2)[Gal(a1-3)]Gal(b1-4)Glc", "outline": "as §1"}, "[6]": {"biological_target": "Fuc(a1-2)[GalNAc(a1-3)]Gal(b1-4)GlcNAc(b1-2)Man(a1-3)[Fuc(a1-2)[GalNAc(a1-3)]Gal(b1-4)GlcNAc(b1-2)Man(a1-6)]Man(b1-4)GlcNAc(b1-4)[Fuc(a1-6)]GlcNAc", "outline": "as §1"}, "[7]": {"biological_target": "Fuc(a1-2)[GalNAc(a1-3)]Gal(b1-4)GlcNAc(b1-3)GalNAc", "outline": "as §1"}, "[8]": {"biological_target": "Fuc(a1-3)[Gal(b1-4)]Glc6S", "outline": "as §1"}, "[9]": {"biological_target": "Fuc(a1-3)[Gal3S(b1-4)]Glc", "outline": "as §1"}, "[10]": {"biological_target": "Gal(a1-3)Gal", "outline": "as §1"}, "[11]": {"biological_target": "Gal(a1-3)[Gal(a1-4)]Gal(b1-4)GlcNAc", "outline": "as §1"}, "[12]": {"biological_target": "Gal(b1-3)GlcNAc(b1-3)Gal(b1-3)GlcNAc", "outline": "as §1"}, "[13]": {"biological_target": "Gal(b1-3)GlcNAc(b1-3)Gal(b1-4)GlcNAc(b1-2)Man(a1-3)[Gal(b1-3)GlcNAc(b1-3)Gal(b1-4)GlcNAc(b1-2)Man(a1-6)]Man(b1-4)GlcNAc(b1-4)GlcNAc", "outline": "as §1"}, "[14]": {"biological_target": "Gal(b1-3)GlcNAc(b1-3)Gal(b1-4)GlcNAc(b1-3)Gal(b1-4)GlcNAc(b1-2)[Gal(b1-3)GlcNAc(b1-3)Gal(b1-4)GlcNAc(b1-3)Gal(b1-4)GlcNAc(b1-6)]Man(a1-6)[Gal(b1-3)GlcNAc(b1-3)Gal(b1-4)GlcNAc(b1-3)Gal(b1-4)GlcNAc(b1-2)Man(a1-3)]Man(b1-4)GlcNAc(b1-4)[Fuc(a1-6)]GlcNAc", "outline": "as §1"}, "[15]": {"biological_target": "Gal(b1-3)[Neu5Ac(a2-6)]GalNAc", "outline": "as §1"}, "[16]": {"biological_target": "Gal(b1-4)GlcNAc(b1-2)Man", "outline": "as §1"}, "[17]": {"biological_target": "Gal(b1-4)GlcNAc(b1-2)Man(a1-6)Man(b1-4)GlcNAc(b1-4)GlcNAc", "outline": "as §1"}, "[18]": {"biological_target": "Gal(b1-4)GlcNAc(b1-2)[Gal(b1-4)GlcNAc(b1-4)]Man(a1-3)[Gal(b1-4)GlcNAc(b1-2)[Gal(b1-4)GlcNAc(b1-6)]Man(a1-6)]Man(b1-4)GlcNAc(b1-4)GlcNAc", "outline": "as §1"}, "[19]": {"biological_target": "Gal(b1-4)GlcNAc(b1-2)[Gal(b1-4)GlcNAc(b1-4)]Man(a1-3)[GlcNAc(b1-4)][Gal(b1-4)GlcNAc(b1-2)[Gal(b1-4)GlcNAc(b1-6)]Man(a1-6)]Man(b1-4)GlcNAc(b1-4)GlcNAc", "outline": "as §1"}, "[20]": {"biological_target": "Gal(b1-4)GlcNAc(b1-3)Gal(b1-3)GalNAc", "outline": "as §1"}, "[21]": {"biological_target": "Gal(b1-4)GlcNAc(b1-3)Gal(b1-4)GlcNAc(b1-2)Man(a1-3)[Gal(b1-4)GlcNAc(b1-3)Gal(b1-4)GlcNAc(b1-2)Man(a1-6)]Man(b1-4)GlcNAc(b1-4)GlcNAc", "outline": "as §1"}, "[22]": {"biological_target": "Gal(b1-4)GlcNAc(b1-3)Gal(b1-4)GlcNAc(b1-2)Man(a1-3)[Gal(b1-4)GlcNAc(b1-3)Gal(b1-4)GlcNAc(b1-2)Man(a1-6)]Man(b1-4)GlcNAc(b1-4)[Fuc(a1-6)]GlcNAc", "outline": "as §1"}, "[23]": {"biological_target": "Gal(b1-4)GlcNAc(b1-3)Gal(b1-4)GlcNAc(b1-3)Gal(b1-4)GlcNAc", "outline": "as §1"}, "[24]": {"biological_target": "Gal(b1-4)GlcNAc(b1-3)Gal(b1-4)GlcNAc(b1-3)Gal(b1-4)GlcNAc(b1-2)[Gal(b1-4)GlcNAc(b1-3)Gal(b1-4)GlcNAc(b1-3)Gal(b1-4)GlcNAc(b1-6)]Man(a1-6)[Gal(b1-4)GlcNAc(b1-3)Gal(b1-4)GlcNAc(b1-3)Gal(b1-4)GlcNAc(b1-2)Man(a1-3)]Man(b1-4)GlcNAc(b1-4)[Fuc(a1-6)]GlcNAc", "outline": "as §1"}, "[25]": {"biological_target": "Gal(b1-4)GlcNAc(b1-3)Gal(b1-4)GlcNAc(b1-3)Gal(b1-4)GlcNAc(b1-3)Gal(b1-4)GlcNAc(b1-2)Man(a1-3)[Gal(b1-4)GlcNAc(b1-3)Gal(b1-4)GlcNAc(b1-3)Gal(b1-4)GlcNAc(b1-3)Gal(b1-4)GlcNAc(b1-2)Man(a1-6)]Man(b1-4)GlcNAc(b1-4)GlcNAc", "outline": "as §1"}, "[26]": {"biological_target": "Gal(b1-4)GlcNAc(b1-6)[Gal(b1-4)GlcNAc(b1-3)]GalNAc", "outline": "as §1"}, "[27]": {"biological_target": "Gal3S(b1-4)[Fuc(a1-3)]Glc6S", "outline": "as §1"}, "[28]": {"biological_target": "GlcNAc(a1-4)Gal(b1-3)GlcNAc", "outline": "as §1"}}, "note": "Shown is part of a subset that was picked to be rich in the strongest signals."}
{"binder": "Aap brpt (Staphylococcus epidermidis) (protein) VDGDPITSTEEIPFDKKREFDPNLAPGTEKVVQKGEPGTKTITTPTTKNPLTGEKVGEGEPTEKITKQPVDEIVHYGGEEIKTGHKDEFDPNAPKGSQTTQPGKPGVKNPDTGEVVTPPVDDVTKYGPVDGDPITSTEEIPFDKKREFDPNLAPGTEKVVQKGEPGTKTITTPTTKNPLTGEKVGEGEPTEKITKQPVDEIVHYGGEEIKPGHKDEFDPNAPKGSQEDVPGKPGVKNPDTGEVVTPPVDDVTKYGPVDGDSITSTEEIPFDKKREFDPNLAPGTEKVVQKGEPGTKTITTPTTKNPLTGEKVGEGEPTEKITKQPVDEIVHYGGEQIPQGHKDEFDPNAPVDSKTEVPGKPGVKNPDTGEVVTPPVDDVTKYGPVDGDSITSTEEIPFDKKREFDPNLAPGTEKVVQKGEPGTKTITTPTTKNPLTGEKVGEGKSTEKVTKQPVDEIVEYGPTK", "values": [{"measurement": "glycan array binding signal (z-score)", "setting": "[1]", "value": -1}, {"measurement": "glycan array binding signal (z-score)", "setting": "[2]", "value": -0.026}, {"measurement": "glycan array binding signal (z-score)", "setting": "[3]", "value": 0.337}, {"measurement": "glycan array binding signal (z-score)", "setting": "[4]", "value": -0.951}, {"measurement": "glycan array binding signal (z-score)", "setting": "[5]", "value": -0.658}, {"measurement": "glycan array binding signal (z-score)", "setting": "[6]", "value": 0.323}, {"measurement": "glycan array binding signal (z-score)", "setting": "[7]", "value": -2.27}, {"measurement": "glycan array binding signal (z-score)", "setting": "[8]", "value": 0.738}, {"measurement": "glycan array binding signal (z-score)", "setting": "[9]", "value": 0.077}, {"measurement": "glycan array binding signal (z-score)", "setting": "[10]", "value": 2.41}, {"measurement": "glycan array binding signal (z-score)", "setting": "[11]", "value": 0.93}, {"measurement": "glycan array binding signal (z-score)", "setting": "[12]", "value": -0.56}, {"measurement": "glycan array binding signal (z-score)", "setting": "[13]", "value": -0.969}, {"measurement": "glycan array binding signal (z-score)", "setting": "[14]", "value": -0.027}, {"measurement": "glycan array binding signal (z-score)", "setting": "[15]", "value": 0.106}, {"measurement": "glycan array binding signal (z-score)", "setting": "[16]", "value": -0.301}, {"measurement": "glycan array binding signal (z-score)", "setting": "[17]", "value": -0.494}, {"measurement": "glycan array binding signal (z-score)", "setting": "[18]", "value": 0.481}, {"measurement": "glycan array binding signal (z-score)", "setting": "[19]", "value": -0.768}, {"measurement": "glycan array binding signal (z-score)", "setting": "[20]", "value": -0.487}, {"measurement": "glycan array binding signal (z-score)", "setting": "[21]", "value": 3.34}, {"measurement": "glycan array binding signal (z-score)", "setting": "[22]", "value": 0.377}, {"measurement": "glycan array binding signal (z-score)", "setting": "[23]", "value": 0.054}, {"measurement": "glycan array binding signal (z-score)", "setting": "[24]", "value": 2.44}, {"measurement": "glycan array binding signal (z-score)", "setting": "[25]", "value": -0.738}, {"measurement": "glycan array binding signal (z-score)", "setting": "[26]", "value": -0.18}, {"measurement": "glycan array binding signal (z-score)", "setting": "[27]", "value": 2.61}, {"measurement": "glycan array binding signal (z-score)", "setting": "[28]", "value": -0.124}]}
